The results in this text go back to PubChem BioAssay (NCATS).

Inconclusive results are not listed. Values without a mark were called inactive. Activity calls are given as the source filed them. The call rests on the fitted dose curve; in most records, active means well fitted cell-killing curve with a large enough effect; inconclusive means small, poorly fitted or top-dose-only effect; inactive means no such curve, though single readings can be large or run the other way.
Potency means the concentration at half of the fitted maximal effect.

The nature of the experiment: qHTS of pediatric cancer cell lines to identify multiple opportunities for drug repurposing: Primary screen for LAN-5 cells (AID 1347100). As to conditions: LAN-5 neuroblastoma viability, CellTiter-Glo luminescence, 48 h; series mostly up to 46 µM; activity change, negative = cytotoxic: at the top concentration. An excerpt:
Drug repurposing or repositioning has been offered as a strategy for drug development in oncology programs. This approach has special potential for childhood cancers and other rare or orphan diseases, where the expected return on new drug development has been a disincentive to pharmaceuticals.
In this project we exploit the poly-pharmacology of drugs to discover new indications via phenotypic screening of a panel of 19 well-characterized cell lines derived from solid tumors seen in children and adolescents. The goal is to identify approved drugs with previously unrecognized anticancer properties that has the potential to reveal new mechanisms and biological processes involved in carcinogenesis or drug resistance. We employed a titration-based paradigm (quantitative high-throughput screening or qHTS), where all compounds were tested at multiple concentrations for their effect on cell viability. Concentration-response curves (CRCs) were derived directly from the primary screen, and both potency and efficacy values were used to identify compounds with robust bioactivity profiles. We screened the NIH Chemical Genomics Center (NCGC) Pharmaceutical Collection (NPC) and Mechanism Interrogation Plate (MIPE) small molecule collections of approved and investigational compounds against these cell lines; and measured metabolically active cells after 48 hours of compound treatment as a proxy for cell viability.
Assay Submitter: Nathalia J. Martinez, National Center for Advancing Translational Sciences, National Institutes of Health, Rockville, MD, USA; email: natalia.martinez@nih.gov
[1] Shen, M et al. Quantitative high-throughput phenotypic screening of pediatric cancer cell lines identifies multiple opportunities for drug repurposing. Oncotarget 2017 Dec 19;9(4):4758-4772. PMID 29435139.
The cells were obtained from University of North Carolina (UNC), Pediatric Preclinical Testing Program (PPT), and Coriell Institute (CI).
qHTS cell viability assay:
Cells were assayed in growth media at a density of 500-1,000 cells/well. Five microliters of cells were dispensed into 1,536-well, white, solid-bottom, TC-treated plates (Greiner Bio One) using a multidrop dispenser and incubated at 37 degrees C, 5% CO2, under a humidified atmosphere for 5 hours. Twenty-three nanoliters of compounds and controls (neutral control DMSO or positive control bortezomib at final concentration of 2.3 µM) were subsequently transferred by Kalypsys pintool. For primary screens, the MIPE collection was tested at 11-point dilutions (final concentrations range from 0.78 nM to 46 µM) and the NPC collection at 8-point dilutions (final concentrations range from 0.59 nM to 46 µM). Compounds tested in follow-up screens were assayed at 11-point dilutions. Cells were incubated for 48 hours, followed by addition of 3 µL of CellTiter-Glo (Promega). After a 15 min incubation at room temperature, samples were analyzed for luminescence intensity using a ViewLux High-throughput CCD imager equipped with clear filters.
On the technique in general: In qHTS, concentration-response curves come from the screen itself.
Consider `C[C@H]1O[C@@H](n2cc(F)c(=O)[nH]c2=O)[C@H](O)[C@H]1O`, for which the Potency is 13.2 µM (active).

For `CCCCCOC(=O)Nc1nc(=O)n([C@@H]2O[C@H](C)[C@@H](O)C2O)cc1F` (stereo not given in full), the “activity change, negative = cytotoxic” value was -17.9%.

Regarding `COc1cc2ncn(-c3cc(OCc4ccccc4S(C)(=O)=O)c(C#N)s3)c2cc1OC`, the “activity change, negative = cytotoxic” value is -15.7%.

As to `Nc1ccn([C@@H]2O[C@H](CO)[C@@H](O)[C@H]2O)c(=O)n1`, the Potency was 0.0935 µM (active).

On to `CC(C)CN(C[C@@H](O)[C@H](Cc1ccccc1)NC(=O)O[C@H]1CO[C@H]2OCC[C@H]21)S(=O)(=O)c1ccc(N)cc1`, for which the Potency was 18.7 µM (active).

On to `O=C(C=Cc1ccc(O)cc1)c1ccc(O)cc1O`, for which the Potency was 20.9 µM (active).

For `N#CC(c1ccc(Cl)cc1)c1c(Cl)cc(-n2ncc(=O)[nH]c2=O)cc1Cl` (stereo not given), the Potency is 7.43 µM (active).

Consider `C#CCN(C)CC1=Cc2ccccc2Oc2ccccc21`, for which the “activity change, negative = cytotoxic” value was -12.4%.

For `OC[C@H]1O[C@@H](O[C@H]2[C@@H](O)[C@@](O)(CO)O[C@@H]2CO)[C@H](O)[C@@H](O)[C@@H]1O`, the “activity change, negative = cytotoxic” value was -12.3%.

`CCN1CCC(n2cc(CNc3cc(Cl)c4ncc(C#N)c(Nc5ccc(F)c(Cl)c5)c4c3)nn2)CC1`: the Potency is 14.8 µM (active).

Take `CCNC(=O)c1noc(-c2cc(C(C)C)c(O)cc2O)c1-c1ccc(CN2CCOCC2)cc1`: the Potency is 0.105 µM (active).

With `NC(=O)c1ccc(N(C(N)=O)c2c(F)cccc2F)nc1-c1ccc(F)cc1F`, the “activity change, negative = cytotoxic” value is 4.87%.

Regarding `COc1cc2nc(-c3cc(F)ccc3O)nc(N[C@@H]3CNC[C@@H]3C(C)(C)O)c2cc1OC`, the Potency was 13.2 µM (active).

Regarding `CC(C)N(CCCNC(=O)Nc1ccc(C(C)(C)C)cc1)C[C@H]1O[C@@H](n2cc(Br)c3c(N)ncnc32)[C@H](O)[C@H]1O`, the Potency is 23.5 µM (active).

With `CN[C@@H]1CN(c2ccc3c(=O)c(C(=O)O)cn(-c4nccs4)c3n2)C[C@@H]1OC`, the Potency was 1.02 µM (active).

`N[C@@H](CC(=O)N1CCn2c(nnc2C(F)(F)F)C1)Cc1cc(F)c(F)cc1F`: the “activity change, negative = cytotoxic” value is -21.2%.

Regarding `CC(C)(F)C[C@H](N[C@@H](c1ccc(-c2ccc(S(C)(=O)=O)cc2)cc1)C(F)(F)F)C(=O)NC1(C#N)CC1`, the “activity change, negative = cytotoxic” value is -16.3%.

`C[C@H]1[C@H](O)O[C@@H]2O[C@@]3(C)CC[C@@H]4[C@H](C)CC[C@@H]1[C@@]24OO3`: the Potency was 6.62 µM (active).

Regarding `CCCCN(CCCC)CC(O)c1cc(Cl)cc2c1-c1ccc(Cl)cc1C2=Cc1ccc(Cl)cc1` (stereo not given), the “activity change, negative = cytotoxic” value was 2.25%.

Take `COC(=O)N1CCN(Cc2cccc(NC(=O)Nc3ccc(C)nc3)c2F)CC1`: the “activity change, negative = cytotoxic” value is -11.7%.

In the case of `O=C(O)CCNc1cc(N2CCc3ccccc3CC2)nc(-c2ccccn2)n1`, the “activity change, negative = cytotoxic” value was -6.15%.

For `CN(C)CCN(C)C(=O)c1ccc(NC(=O)Nc2ccc(-c3nc(N4CCOCC4)c4ccn(CC(F)(F)F)c4n3)cc2)cc1`, the Potency was 2.64 µM (active).

As for `CC[C@@H]([C@H](C)O)n1ncn(-c2ccc(N3CCN(c4ccc(OCC5CO[C@@](Cn6cncn6)(c6ccc(F)cc6F)C5)cc4)CC3)cc2)c1=O` (stereo not given in full), the Potency was 18.7 µM (active).

As to `OC(c1cc(C(F)(F)F)nc2c(C(F)(F)F)cccc12)C1CCCCN1` (stereo not given), the Potency is 33.2 µM (active).

Turning to `CO[C@H]1C=CO[C@@]2(C)Oc3c(C)c(O)c4c(O)c(c(C=NN5CCN(C)CC5)c(O)c4c3C2=O)NC(=O)C(C)=CC=C[C@H](C)[C@H](O)[C@@H](C)[C@@H](O)[C@@H](C)[C@H](OC(C)=O)[C@H]1C`, the activity change, negative = cytotoxic was -8.14% [at 9.22 µM].

On to `NS(=O)(=O)c1cc(Cl)c(Cl)c(S(N)(=O)=O)c1`, for which the “activity change, negative = cytotoxic” value was 2.66%.

Turning to `Cc1cc(NC(=O)Nc2ccc(N(C)C)cc2)c2cc(F)cc(F)c2n1`, the “activity change, negative = cytotoxic” value was -10.7%.

Take `Cn1c(=O)c(-c2c(Cl)cccc2Cl)cc2cnc(Nc3cccc(C(=O)O)c3)nc21`: the “activity change, negative = cytotoxic” value was 5.53%.

In the case of `O=c1[nH]c(=O)n([C@H]2C[C@@H](O)[C@@H](CO)O2)cc1I`, the “activity change, negative = cytotoxic” value was -6.32%.

In the case of `CC(=O)Nc1cccc(-n2c(=O)n(C3CC3)c(=O)c3c(Nc4ccc(I)cc4F)n(C)c(=O)c(C)c32)c1`, the Potency was 18.7 µM (active).

On to `Fc1ccc(CNc2ncnc3ccc(F)cc23)cc1`, for which the “activity change, negative = cytotoxic” value was -19%.

In the case of `O=C(Nc1ccccc1)Nc1ccc(-c2ccc(C(=O)[C@H]3CCC[C@H]3C(=O)O)cc2)cc1`, the “activity change, negative = cytotoxic” value was -15.5%.

As for `O=C1NC(=O)C(c2cnc3ccccn23)=C1c1cn2c3c(cccc13)CN(C(=O)N1CCOCC1)CC2`, the Potency is 2.96 µM (active).

In the case of `CCCCCCOC(=O)N=C(N)c1ccc(NCc2nc3cc(C(=O)N(CCC(=O)OCC)c4ccccn4)ccc3n2C)cc1`, the Potency is 23.5 µM (active).

Take `C[C@@H]1[C@H](C)CC[C@]2(C(=O)O)CC[C@]3(C)C(=CC[C@@H]4[C@@]5(C)CC[C@H](O)C(C)(C)[C@H]5CC[C@]43C)[C@@H]12`: the Potency is 0.303 µM (active).

As to `C[C@@]1(C(=O)Nc2ccc(F)nc2)CCCN1c1nc(Nc2cc(C3CC3)[nH]n2)c2cccn2n1`, the Potency is 0.0264 µM (active).

As for `CCn1c(-c2nonc2N)nc2cncc(CNC3CCNCC3)c21`, the Potency was 20.9 µM (active).

Consider `CN(C)c1ccc(-c2nc3ncc(Cl)c(N4CCN(CC(=O)Nc5nccs5)CC4)c3[nH]2)cc1`, for which the Potency is 0.833 µM (active).

For `CC[C@H](CC#N)OC(=O)N[C@@H](C)c1cccc(NC(=O)Nc2ccc(-c3cnco3)c(OC)c2)c1`, the Potency is 0.662 µM (active).

As to `CC1CNc2c(cccc2S(=O)(=O)N[C@@H](CCCN=C(N)N)C(=O)N2CC[C@@H](C)C[C@@H]2C(=O)O)C1` (stereo not given in full), the Potency is 9.35 µM (active).
